# Values joined by “and” are separate entries in the source; they are usually repeats but may differ in a detail not shown here. Equal entries are not always repeated. Records with an inconclusive call do not appear. A call without a number means that no potency is given here. Active and inactive are the calls of the source. Unless noted, calls come from the whole dose curve.
# Tests used:
# [1] = S16 Schwann cell PMP22 intronic element beta-lactamase assay (AID 624044); note: nearly all actives have a fitted effect of over 15% in size; note: potency is the fitted concentration of half-maximal effect
# In short: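 Rat S16 Schwann cells with beta-Lac driven by a PMP22 intronic element, compound-treated 24 h at 37 °C. LiveBLAzer FRET B/G read: 460 nm normalized to potassium clavulanate vs DMSO; 535 nm FRET as viability; concentration-effect curves classified.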
# [2] = qHTS assay for small molecule agonists of the antioxidant response element (ARE) signaling pathway (AID 651741; active = well fitted activation curve with a large enough effect in the signal ratio; the % refers to the signal ratio; note: potency is the fitted concentration of half-maximal effect)
# In short: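 Compounds in DMSO are pinned onto HepG2 ARE-bla cells (2,000/well) that were preincubated 5 h; plates stay 16 h at 37 C, then beta-lactamase activity is detected with LiveBLAzer B/G substrate by fluorescence.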
# [3] = qHTS assay for small molecule activators of the p53 signaling pathway (AID 651743; active = well fitted activation curve with a large enough effect in the signal ratio, not every such curve was filed as active; the % refers to the signal ratio; note: potency is the fitted concentration of half-maximal effect); settings: HCT-116 p53RE-bla, beta-lactamase FRET ratio, 16 h; activation: stronger effect = higher value
# In short: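 Cell-based beta-lactamase reporter (p53 response elements, HCT-116 background). After a 5-hour preincubation, cells received compound for 16 hours at 37 C; substrate development ran 2 hours at room temperature.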
# [4] = qHTS assay for small molecule activators of the nuclear factor-kappa B (NF-kB) signaling pathway (AID 651749; active = well fitted activation curve with a large enough effect in the signal ratio; the % refers to the signal ratio); settings: NF-kB-bla ME-180 cells, beta-lactamase FRET ratio, 16 h; stronger effect = higher value
# In short: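 Screening used 2,000 ME-180 reporter cells per well exposed to pinned compound (23 nL) or DMSO; after 16 hr at 37C, beta-lactamase expression under NF-kB control was assessed through FRET.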
# [5] = biological target: Tumor necrosis factor (Homo sapiens) (UniProt P01375); experiment: qHTS assay to identify small molecules that stimulate Tumor Necrosis Factor-alpha (TNF-alpha) secretion (AID 651757; active = well fitted curve in the direction sought with a large enough effect in the signal ratio; the % refers to the signal ratio; note: potency is the fitted concentration of half-maximal effect)
# In short: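 Read-out is HTRF, a TR-FRET sandwich of cryptate- and XL665-labeled anti-TNF-alpha antibodies detecting cytokine secreted by THP-1 cells. Cells had been incubated with test compounds at 37 C for 17 hrs beforehand.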
# [6] = qHTS assay to identify small molecules that stimulate interleukin-8 (IL-8) secretion (AID 651758; active = well fitted activation curve with a large enough effect in the signal ratio; the % refers to the signal ratio; note: potency is the fitted concentration of half-maximal effect)
# In short: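 THP-1, 2000 cells/well; cpd 16 h, 37 C; add cryptate + XL665 anti-IL-8 Abs; RT 1-3 h; TR-FRET read.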
# [7] = biological target: Glutaminase kidney isoform, mitochondrial (Homo sapiens) (UniProt O94925); experiment: qHTS for Inhibitors of Glutaminase (GLS): LOPAC Validation (AID 624146; active = well fitted curve in the direction sought with a large enough effect; an effect the other way counts as inactive or inconclusive;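 note: glutamate product detected by oxidase and peroxidase coupled Amplex red fluorescence gain; nearly all actives have a fitted effect of over 60% in size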)
# In short: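 Human kidney-isoform GLS in 45 mM KH2PO4 pH 8.2, 0.02% Tween-20, with compound, started with 1mM L-Glutamine (added stock). Glutamate oxidase/HRP/Amplex red coupled fluorescence read at start and after 30 min at RT.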
# [8] = qHTS of Trypanosoma Brucei Inhibitors: LOPAC Validation (AID 624147; active = well fitted curve in the direction sought with a large enough effect; an effect the other way counts as inactive or inconclusive)
# In short: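 ADP (130 uM final) triggers the TbPYK reaction after compound addition; incubation is 45 min at room temperature. Kinase-Glo Plus is then added and luminescence imaged. Normalized data are fitted to concentration-effect curves.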
# [9] = biological target: Glucagon-like peptide 1 receptor (Homo sapiens) (UniProt P43220); experiment: qHTS of GLP-1 Receptor Agonists: LOPAC Validation (AID 624148; active = well fitted curve in the direction sought with a large enough effect; an effect the other way counts as inactive or inconclusive;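 note: higher luminescence signal means agonism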)
# In short: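 HEK293 cells stably co-expressing a cAMP-responsive luciferase reporter and a hypersensitive GLP-1R were plated 12 h at 37 °C and exposed to compounds for 4-6 hr at 37 °C, 5% CO2. Luminescence was read 12 min after adding detection reagent.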
# [10] = qHTS of Nrf2 Activators: LOPAC Validation (AID 624149; active = well fitted curve in the direction sought with a large enough effect; an effect the other way counts as inactive or inconclusive)
# In short: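 Luminescence read-out of ARE-luciferase activation: AREc32_Fluc cells treated with compounds for 24 hr at 37 deg C, then lysed with Steady-Glo for 30 min at room temperature before reading.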
# [11] = HTS Assay for Allosteric Antagonists of the Human D2 Dopamine Receptor: Hit Validation in HTRF (AID 624455; active = well fitted curve in the direction sought with a large enough effect; an effect the other way counts as inactive or inconclusive; note: potency is the fitted concentration of half-maximal effect;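 note: stable D1 dopamine receptor cell line scored for blocking the D1 response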)
# In short: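 First, antagonism was screened by calcium flux in a force-coupled, inducible Hek293 Trex D2 line challenged with EC80 dopamine. Hits then went into an HTRF assay in cells stably expressing D1, testing inhibition of the D1 response.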
# [12] = Cytotoxicity counterscreen for NFkB agonists and antagonists (AID 624476; active = well fitted curve in the direction sought with a large enough effect; an effect the other way counts as inactive or inconclusive)
# [13] = qHTS Assay for Identification of Small Molecule Agonists for NFkB Signaling Pathway. (AID 624478; active = well fitted curve in the direction sought with a large enough effect; an effect the other way counts as inactive or inconclusive;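 note: compounds tested together with TNF alpha at its EC50 of 10 pM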)
# In short: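 ME-180 cervical carcinoma, stable NFkB-RE beta-lactamase reporter; 1000 cells/well, overnight attachment; cpd + TNF alpha 10 pM final, 5 h 37 C; LiveBLAzer 2 h RT; FRET 460/530 nm, ex 405 nm.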
# [14] = qHTS Assay for Identification of Small Molecule Antagonists for NFkB Signaling Pathway. (AID 624479);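 note: pathway stimulated with TNF alpha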
# [15] = Cell Proliferation Assay against the TMD8 Cell Line (AID 651645; active = well fitted curve in the direction sought with a large enough effect; an effect the other way counts as inactive or inconclusive;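 note: cells exposed to compound for 48 h before reading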); settings: TMD8 DLBCL cell line proliferation/viability; at 46.1 µM (top of the series)
# In short: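 Cell viability of the ABC DLBCL line TMD8 is measured by CellTiter-Glo luminescence following a 48-hour incubation with compound. Percent activity uses DMSO as 100% and 9.2 uM bortezomib (final) as 0%.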
# [16] = Cell Proliferation Assay against the HBL1 Cell Line (AID 651646; active = well fitted curve in the direction sought with a large enough effect; an effect the other way counts as inactive or inconclusive;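 note: cells exposed to compound for 48 h before reading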); settings: HBL1 DLBCL cells; at 46.1 µM (top of the series)
# In short: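 500 log-phase HBL1 cells per well in phenol red-free RPMI with 5% FBS were treated with compounds for 48 h at 37 °C, 5% CO2. Viability was read by CellTiter-Glo luminescence, normalized to DMSO (100%) and 9.2 uM bortezomib final (0%).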
# [17] = Cell Proliferation Assay against the TMD8 Cell Line (Caspase readout at 16 hrs) (AID 651712; active = well fitted curve in the direction sought with a large enough effect; an effect the other way counts as inactive or inconclusive)
# In short: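 TMD8 cells (500/well) in phenol-red-free RPMI with glutamine, 5% FBS, were exposed to compounds for 16 h at 37 °C. Caspase 3/7 activation was read by Caspase-Glo luminescence; percent activity normalised to DMSO (0%) and 9.2 uM bortezomib final (100%).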
# [18] = Cell Proliferation Assay against the TMD8 Cell Line (Caspase readout at 8 hrs) (AID 651713; active = well fitted curve in the direction sought with a large enough effect; an effect the other way counts as inactive or inconclusive)
# In short: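 Seed log-phase TMD8 cells, add compound by pin tool, incubate 8 h at 37C under 5% CO2, equilibrate to room temperature, add Caspase-Glo, wait 15 min, read luminescence; percent activity uses DMSO and 9.2 uM bortezomib controls.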
# [19] = qHTS assay for small molecule disruptors of the mitochondrial membrane potential - 5 hr assay (AID 651755); settings: JC-1-type ratio dye; note: potency is the fitted concentration of half-maximal effect; nearly all actives have a fitted effect of over 40% in size
# In short: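 HepG2 cells, attached overnight at 37C, were exposed to compound or DMSO for 5 hr at 37C, 5% CO2. Mito-MPS dye was then added for 30 min, and fluorescence read at 490/535 nm (monomers) and 540/590 nm (aggregates).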
# [20] = qHTS assay for small molecule disruptors of the mitochondrial membrane potential - 1 hr assay (AID 651754); note: nearly all actives have a fitted effect of over 35% in size; note: potency is the fitted concentration of half-maximal effect
# In short: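 HepG2, 2,000 cells/well, overnight attachment; cpd or DMSO 1 hr, 37C/5% CO2; Mito-MPS dye 30 min, 37C; fluorescence monomer (490/535) and aggregate (540/590).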
# Sequence of Glutaminase kidney isoform, mitochondrial (Homo sapiens) (O94925 whole entry, looked up, canonical isoform): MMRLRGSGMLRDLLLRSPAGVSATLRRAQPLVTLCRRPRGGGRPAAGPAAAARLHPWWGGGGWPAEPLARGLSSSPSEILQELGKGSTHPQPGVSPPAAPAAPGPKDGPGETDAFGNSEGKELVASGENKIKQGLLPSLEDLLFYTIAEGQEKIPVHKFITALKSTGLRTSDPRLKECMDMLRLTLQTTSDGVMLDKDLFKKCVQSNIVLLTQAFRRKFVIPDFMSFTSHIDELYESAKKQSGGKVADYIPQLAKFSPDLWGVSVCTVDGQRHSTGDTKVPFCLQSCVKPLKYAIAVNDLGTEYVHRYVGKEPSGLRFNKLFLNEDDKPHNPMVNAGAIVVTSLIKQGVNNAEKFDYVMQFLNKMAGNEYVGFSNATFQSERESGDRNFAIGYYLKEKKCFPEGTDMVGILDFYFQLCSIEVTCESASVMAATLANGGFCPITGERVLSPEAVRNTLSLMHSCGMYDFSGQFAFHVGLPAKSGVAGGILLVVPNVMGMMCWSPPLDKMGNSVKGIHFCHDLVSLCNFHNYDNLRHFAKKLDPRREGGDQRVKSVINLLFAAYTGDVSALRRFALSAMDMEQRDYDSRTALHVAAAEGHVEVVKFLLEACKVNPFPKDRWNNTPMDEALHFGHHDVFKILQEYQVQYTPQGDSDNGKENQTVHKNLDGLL
# Sequence of Glucagon-like peptide 1 receptor (Homo sapiens) (P43220 whole entry, looked up): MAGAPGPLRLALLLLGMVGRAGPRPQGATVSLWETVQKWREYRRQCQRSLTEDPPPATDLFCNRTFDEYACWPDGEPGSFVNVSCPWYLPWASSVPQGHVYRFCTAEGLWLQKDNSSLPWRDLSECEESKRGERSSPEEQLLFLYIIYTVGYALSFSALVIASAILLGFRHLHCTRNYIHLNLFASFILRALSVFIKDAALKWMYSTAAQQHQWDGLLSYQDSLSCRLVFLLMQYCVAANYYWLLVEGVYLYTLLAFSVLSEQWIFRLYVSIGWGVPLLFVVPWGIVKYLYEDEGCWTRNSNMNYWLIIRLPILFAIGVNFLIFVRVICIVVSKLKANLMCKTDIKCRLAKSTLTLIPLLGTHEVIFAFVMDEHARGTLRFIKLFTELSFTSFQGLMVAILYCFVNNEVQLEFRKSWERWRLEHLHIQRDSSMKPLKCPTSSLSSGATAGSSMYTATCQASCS
# Sequence of Tumor necrosis factor (Homo sapiens) (P01375 whole entry, looked up): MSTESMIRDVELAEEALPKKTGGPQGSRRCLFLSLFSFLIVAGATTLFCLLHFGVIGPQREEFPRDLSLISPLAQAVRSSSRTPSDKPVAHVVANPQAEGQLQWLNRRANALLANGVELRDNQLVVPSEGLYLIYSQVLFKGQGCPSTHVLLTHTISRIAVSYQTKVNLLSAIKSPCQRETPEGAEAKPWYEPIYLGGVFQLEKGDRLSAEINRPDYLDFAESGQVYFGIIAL
compound,measurement,setting,value
C#C[C@]1(O)CC[C@H]2[C@@H]3CCC4=CC(=O)CCC4=C3C=C[C@@]21CC,Potency,[1],inactive
C[C@]12C=CC(=O)C=C1CC[C@@H]1[C@@H]2CC[C@@]2(C)[C@H]1CC[C@]2(C)O,Potency,[1],inactive
CC(C)[N+](C)(CCC(C(N)=O)(c1ccccc1)c1ccccc1)C(C)C,Potency,[1],inactive
CNC(=O)Oc1cccc2ccccc12,Potency,[1],inactive
same,Potency,[2],33.5 µM (active) and 17.2 µM (active)
same,activation,[3],1.34% (inactive)
same,activation,[4],0.189% (inactive) and -3.62% (inactive)
same,Potency,[5],inactive
same,Potency,[6],inactive
Nc1ccc(N)cc1,Potency,[1],inactive
CCCCCCCCCCCCCCCC[n+]1ccccc1,Potency,[1],12.6 µM (active)
same,Potency,[2],10.6 µM (active)
CCN(CC)CCOC(=O)C(C)(c1ccccc1)c1ccccc1,Potency,[1],inactive
NC(N)=NN=C(/C=C/c1ccc([N+](=O)[O-])o1)/C=C/c1ccc([N+](=O)[O-])o1,Potency,[1],9.99 µM (active)
Clc1ccc(CO/N=C(\Cn2ccnc2)c2ccc(Cl)cc2Cl)c(Cl)c1,Potency,[1],inactive
O=C(O)c1nn(Cc2ccc(Cl)cc2Cl)c2ccccc12,Potency,[1],inactive
same,outcome,[7],inactive
same,outcome,[8],inactive
same,outcome,[9],inactive
same,outcome,[10],inactive
same,Potency,[11],inactive
same,outcome,[12],inactive
same,outcome,[13],inactive
same,outcome,[14],inactive
same,viability (% of control),[15],107%
same,"viability, percent of control",[16],112%
same,outcome,[17],inactive
same,outcome,[18],inactive
COc1ccc(CN2CCNCC2)c(OC)c1OC,Potency,[1],inactive
CCC1(CC)C(=O)NC(=O)NC1=O,Potency,[1],inactive
CC(Cc1ccccc1)NCc1ccccc1Cl (stereo not drawn),Potency,[1],inactive
CC(C)NCC(O)c1ccc(N)c(C#N)c1 (stereo not drawn),Potency,[1],inactive
COP(=O)(OC)C(O)C(Cl)(Cl)Cl (stereo not drawn),Potency,[1],inactive
same,Potency,[2],19.3 µM (active)
same,activation,[3],6.58% (inactive)
same,activation,[4],1.93% (inactive)
CN1C(=O)CN=C(c2ccccc2)c2cc([N+](=O)[O-])ccc21,Potency,[1],inactive
Cc1ccc(N=CN(C)C=Nc2ccc(C)cc2C)c(C)c1,Potency,[1],inactive
same,Potency,[2],24.3 µM (active)
same,activation,[3],15.6% (inactive)
CC[C@]1(O)CC[C@H]2[C@@H]3CCC4=CCCC[C@@H]4[C@H]3CC[C@@]21C,Potency,[1],inactive
CC(C)(C)OC(=O)c1ncn2c1[C@@H]1CCCN1C(=O)c1c(Br)cccc1-2,Potency,[1],inactive
C=CCOC(Cn1ccnc1)c1ccc(Cl)cc1Cl (stereo not drawn),Potency,[1],inactive
same,activation,[3],19.4% (inactive) and 4.84% (inactive)
NC(=O)OCCCc1ccccc1,Potency,[1],inactive
COP(=O)(OC)OC=C(Cl)Cl,Potency,[1],15.8 µM (active)
same,Potency,[2],37.6 µM (active) and 42.2 µM (active) and 30.6 µM (active)
same,activation,[4],1.84% (inactive) and 0.182% (inactive)
same,Potency,[5],inactive
same,Potency,[6],21.1 µM (active) and 66.8 µM (active)
CCCCCCCCCCCC[N+](C)(C)CCOc1ccccc1,Potency,[1],inactive
same,activation,[3],13.3% (inactive)
same,Potency,[5],inactive
same,Potency,[6],inactive
CN1C[C@H](C(=O)N[C@]2(C)O[C@@]3(O)[C@@H]4CCCN4C(=O)[C@H](Cc4ccccc4)N3C2=O)C[C@@H]2c3cccc4[nH]cc(c34)C[C@H]21,Potency,[11],82 nM (active)
CC[n+]1c(-c2ccccc2)c2cc(N)ccc2c2ccc(N)cc21,Potency,[2],33.5 µM (active)
same,Potency,[3],8.91 µM (active)
same,Potency,[19],11.9 µM (active)
same,Potency,[5],37.6 µM (active)
COCC(=O)N(c1c(C)cccc1C)C(C)C(=O)OC (stereo not drawn),Potency,[2],inactive
same,activation,[3],-5.17% (inactive)
C[C@H]1C(=O)O[C@@H]2CCN3CC=C(COC(=O)[C@](C)(O)[C@]1(C)O)[C@H]23,Potency,[2],inactive
same,activation,[4],0.569% (inactive)
C[C@@H]1C[C@@H]([C@H](O)CC2CC(=O)NC(=O)C2)C(=O)[C@@H](C)C1,activation,[3],3.69% (inactive) and -1.29% (inactive) and 0.673% (inactive)
same,activation,[4],5.34% (inactive)
same,Potency,[5],inactive
CCNc1nc(Cl)nc(NCC)n1,Potency,[2],inactive
same,activation,[3],1.85% (inactive)
COP(=S)(OC)Oc1ccc(Sc2ccc(OP(=S)(OC)OC)cc2)cc1,Potency,[2],61.1 µM (active)
same,activation,[3],9.51% (inactive)
CCOP(=S)(OCC)O/N=C(\C#N)c1ccccc1,activation,[4],0.361% (inactive)
COc1ccc(C(=O)N2CCCC2=O)cc1,outcome,[7],inactive
same,outcome,[9],inactive
same,outcome,[10],inactive
same,Potency,[11],inactive
CCC(=O)O[C@H]1CC[C@H]2[C@@H]3CCC4=CC(=O)CC[C@]4(C)[C@H]3CC[C@]12C,Potency,[2],inactive
same,activation,[3],-1.29% (inactive)
same,activation,[4],-1.92% (inactive)
N#Cc1nn(-c2c(Cl)cc(C(F)(F)F)cc2Cl)c(N)c1S(=O)C(F)(F)F (stereo not drawn),Potency,[2],61.1 µM (active)
O=C(NC(=O)c1c(F)cccc1F)Nc1cc(Cl)c(OC(F)(F)C(F)C(F)(F)F)cc1Cl (stereo not drawn),Potency,[2],19.3 µM (active)
same,activation,[3],4.35% (inactive)
same,activation,[4],1.78% (inactive)
NC(N)=NC(=O)c1nc(Cl)c(N)nc1N,Potency,[2],42.2 µM (active)
COC(=O)C1=CCCN(C)C1,outcome,[7],inactive
same,outcome,[8],inactive
same,outcome,[9],inactive
same,outcome,[10],inactive
same,Potency,[11],inactive
CN(C)C(=S)SSC(=S)N(C)C,Potency,[2],inactive
same,activation,[3],2.15% (inactive) and 1.76% (inactive)
same,activation,[4],-1.21% (inactive)
same,Potency,[20],inactive
same,Potency,[19],23.7 µM (active)
same,Potency,[5],inactive
NC(=O)CN1CCCC1=O,outcome,[7],inactive
same,outcome,[8],inactive
same,outcome,[9],inactive
same,outcome,[10],inactive
same,Potency,[11],inactive
O=C(CCl)c1ccc(Cl)cc1Cl,activation,[4],-1.69% (inactive)
same,Potency,[5],inactive
same,Potency,[6],3.76 µM (active)
Oc1c(Br)cc(Br)cc1Br,Potency,[2],42.2 µM (active)
same,activation,[4],-2.42% (inactive) and -0.471% (inactive)
same,Potency,[5],inactive
CN(C)C(=S)SC(=S)N(C)C,Potency,[2],24.3 µM (active)
Oc1ccc(Cl)cc1Cc1cc(Cl)ccc1O,Potency,[2],18.8 µM (active)
same,activation,[4],2.23% (inactive)
same,Potency,[20],10.6 µM (active)
same,Potency,[19],11.9 µM (active)
Oc1ccc(Cl)cc1Sc1cc(Cl)ccc1O,Potency,[2],29.8 µM (active)
same,Potency,[3],28.2 µM (active)
same,Potency,[20],8.41 µM (active)
same,Potency,[19],7.5 µM (active)
O=c1n(Cl)c(=O)n(Cl)c(=O)n1Cl,activation,[3],-4.94% (inactive)
same,activation,[4],-1.25% (inactive)
CCCCCCCCC(=O)NCc1ccc(O)c(OC)c1,Potency,[1],inactive
same,activation,[4],-0.791% (inactive)

# Reference: PubChem BioAssay (NCATS)
